Test results: PubChem BioAssay AID651704 (Broad Institute, 2012)
Several values for one entry are separate records, joined by “and”; a condition that tells them apart may be missing. Equal values may be shown once. Among all 350,000 compounds or so, about 1,600 (0.46%) were called active.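 The calls were made as follows: active = every replicate reaching a set inhibition limit, whatever the replicate mean (cut at about 25% in these data); inconclusive = mean inhibition reaches that limit but some replicates miss it; inactive = the rest.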 For the sample, actives were picked, then their nearest neighbours and some compounds at random. Some compounds were tested as several samples or in several runs, with calls that do not always agree.

The compounds below were run against Protein AF-9 (Homo sapiens) (UniProt P42568) (assay: MLL-AF4/AF9 protein interaction blockers – biochemical, AlphaScreen, biotin-AF4 peptide, FLAG-AF9, single point, primary screen (AID 651704;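 also: 0% = plate neutral control median and 100% = total signal loss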)). Settings: biotin-AF4 peptide binding to FLAG-AF9, at 10 µM, stronger effect = higher value.
Chain of Protein AF-9 (Homo sapiens) (P42568 whole entry, looked up): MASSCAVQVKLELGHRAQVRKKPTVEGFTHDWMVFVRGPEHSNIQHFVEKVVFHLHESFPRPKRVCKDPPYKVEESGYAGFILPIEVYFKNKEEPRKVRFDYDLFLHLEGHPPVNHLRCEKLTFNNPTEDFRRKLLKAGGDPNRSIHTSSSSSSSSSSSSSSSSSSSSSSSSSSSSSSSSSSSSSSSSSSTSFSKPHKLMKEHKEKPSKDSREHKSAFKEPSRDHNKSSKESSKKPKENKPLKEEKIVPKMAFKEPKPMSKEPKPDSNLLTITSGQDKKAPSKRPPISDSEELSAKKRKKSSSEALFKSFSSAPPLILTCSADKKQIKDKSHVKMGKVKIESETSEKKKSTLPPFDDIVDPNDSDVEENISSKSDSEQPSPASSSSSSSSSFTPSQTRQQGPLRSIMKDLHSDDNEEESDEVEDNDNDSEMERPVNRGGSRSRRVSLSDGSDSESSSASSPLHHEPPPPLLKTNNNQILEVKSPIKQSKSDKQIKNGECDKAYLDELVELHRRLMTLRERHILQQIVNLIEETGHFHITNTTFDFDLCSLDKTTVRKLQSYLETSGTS
For `COc1ccc(NS(=O)(=O)c2cc3c(cc2C)N(C(C)=O)CCO3)cc1`, the inhibition was 52.8% (active).
With `CCCC#Cc1ccc([C@@H]2[C@@H](CO)N3C(=O)CN(C(=O)c4ccncc4)C[C@@H]23)cc1` the inhibition was -2.52% (inactive).
For `CCCNC(=O)N1CC2(CCN(Cc3ccc(F)cc3)CC2)c2c([nH]c3cc(OC)ccc23)[C@@H]1CO`, the inhibition was 29.6% (active).
For `CC(C)CC#Cc1ccc2c(c1)O[C@@H](CN(C)C(=O)Nc1ccccc1F)[C@@H](C)CN([C@@H](C)CO)S2(=O)=O`, the inhibition was 1.25% (inactive).
In the case of `O=C(NC1CCCCC1)N1CC2(C1)[C@@H](c1ccccc1)[C@@H](CO)N2CC1CCOCC1`, the inhibition is reported as -1.54% (inactive).
`Nc1ccccc1C(=O)NC1CCCCNC1=O` (centres undefined) was tested, and the inhibition was -2.44% (inactive).
In the case of `Cc1ccc2cc(C)c(N3CCN(c4ccc(F)cc4)CC3)nc2c1`, the inhibition is reported as -1.83% (inactive).
With `C[C@H]1CN([C@@H](C)CO)C(=O)c2cc(-c3ccc(C#N)cc3)cnc2O[C@@H]1CN(C)Cc1ccncc1` the inhibition was -0.44% (inactive).
With `COc1ccc(C(=O)COC(=O)c2ccc([N+](=O)[O-])s2)cc1OC` the inhibition was -0.958% (inactive).
`CCCNC(=O)N1CC2(CCN(C(=O)C3CC3)CC2)c2c([nH]c3cc(OC)ccc23)[C@H]1CO` was tested, and the inhibition was -0.242% (inactive).
With `COc1ccc(/C=C/C(=O)OCC(=O)NCc2cccs2)cc1OC` the inhibition was 2.43% (inactive).
In the case of `CCOc1cc(N2CCOCC2)c(OCC)cc1NC(=O)c1ccc(C)s1`, the inhibition is reported as 13.4% (inactive).
For `COc1ccc2c3c(n(C)c2c1)[C@@H](CO)N(C(=O)Nc1cccc(F)c1)CC31CCN(Cc2nccs2)CC1`, the inhibition was 28.6% (active).
For `Cc1cc(Nc2ccc(C(=O)N3CCCCC3)cc2)c2cccc(C)c2n1`, the inhibition was -1.38% (inactive).
With `COc1ccc2c3c(n(C)c2c1)[C@@H](CO)N(Cc1ccncc1)CC31CN(C(=O)C2CCCCC2)C1` the inhibition was -2.52% (inactive).
`C[C@H]1CN([C@@H](C)CO)C(=O)Cc2cc(N(C)C)ccc2O[C@@H]1CN(C)Cc1ccc(-c2ccccc2)cc1` was tested, and the inhibition was 51.6% (active).
For `COc1ccc(CNC(=O)C[C@@H]2CC[C@H](NC(=O)c3cccc(F)c3)[C@H](CO)O2)cc1`, the inhibition was 0.518% (inactive).
For `Cc1cc(N=Nc2ccc3ccccc3c2)ccc1O`, the inhibition was 35.1% (active).
In the case of `O=C(C[C@@H]1CC[C@@H]2[C@H](COC[C@@H](O)CN2S(=O)(=O)c2ccccc2)O1)NCC1CCCCC1`, the inhibition is reported as 33.9% (active).
For `Cc1ccc2c(c1)C1CN(C)CCC1N2C(=S)Nc1ccc(OC(F)F)cc1` (centres undefined), the inhibition was 5.25% (inactive).
With `Cc1ccc(S(=O)(=O)Nc2ccc3c(c2)C(=O)N([C@H](C)CO)C[C@@H](C)[C@@H](CN(C)C(=O)CCC(F)(F)F)OCCCC[C@@H](C)O3)cc1` the inhibition was -0.265% (inactive).
`Cc1ccccc1S(=O)(=O)N1CC[C@H]2[C@H](CO)Nc3ccc(-c4cccc(F)c4)cc3[C@H]21` was tested, and the inhibition was -2.53% (inactive).
In the case of `CO[C@@H]1CC[C@@H]2CCOc3ccc(C#N)cc3C(=O)N(C)C[C@@H](C)C(=O)N(C)C[C@@H]1O2`, the inhibition is reported as 3.45% (inactive).
With `O=C(Nc1nnc(SCc2ccccc2Cl)s1)c1cccc([N+](=O)[O-])c1` the inhibition was 48% (active).
With `CCC(=O)N1C[C@H](C)[C@H](OC)CN(C)C(=O)c2cc(NC(=O)Nc3cccc(F)c3)ccc2OC[C@@H]1C` the inhibition was 2.75% (inactive).
With `Cc1ccc(S(=O)(=O)Nc2ccc3c(c2)C(=O)N([C@@H](C)CO)C[C@@H](C)[C@@H](CN(C)S(=O)(=O)c2ccc(C)cc2)O3)cc1` the inhibition was -1.03% (inactive).
`O=C(C[C@H]1CC[C@H]2[C@@H](COC[C@H](O)CN2C(=O)Nc2ccc(Cl)cc2)O1)NCC1CC1` was tested, and the inhibition was 2.2% (inactive).
For `COc1ccc(-n2nnnc2SCC(=O)c2ccc(OC)c(OC)c2)cc1`, the inhibition was -42.4% (inactive).
With `C[C@H](CO)N1C[C@H](C)[C@H](CN(C)Cc2ccccc2)OCCCC[C@H](C)Oc2ccc(NC(=O)Cc3ccccc3)cc2C1=O` the inhibition was 3.76% (inactive).
In the case of `COc1ccc(Cn2c(=S)[nH]c3cc(C(=O)NCCCN4CCOCC4)ccc3c2=O)cc1`, the inhibition is reported as -9.96% (inactive).
`C[C@H](CO)N1C[C@H](C)[C@H](CN(C)C(=O)CCN(C)C)OCc2ccccc2-c2c(n(C)c3ccccc23)C1=O` was tested, and the inhibition was 2.11% (inactive).
With `C[C@H]1CN([C@@H](C)CO)C(=O)c2c(c3ccccc3n2C)-c2ccccc2CO[C@@H]1CN(C)Cc1ccc2c(c1)OCCN2C` the inhibition was 34.3% (active).
`Cc1cccc(C)c1NC(=O)CNC(=O)c1ccc2c(c1)OCCO2` was tested, and the inhibition was -2.49% (inactive).
For `COc1ccc2c3c([nH]c2c1)[C@H](CO)N(Cc1cccc(F)c1)CC31CCN(CC2CC2)CC1`, the inhibition was 35.1% (active).
In the case of `COc1ccc(N2CCN(C3CCCCC3NS(=O)(=O)c3ccccc3)CC2)cc1` (centres undefined), the inhibition is reported as 36.3% (active).
In the case of `COc1cccc2sc3cc(NCC[C@@H]4CCCN4C)ccc3c(=O)c12`, the inhibition is reported as 3.58% (inactive).
In the case of `O=C([C@@H]1[C@@H](CO)[C@@H]2Cn3c(ccc(-c4ccccc4F)c3=O)[C@H]1N2C(=O)C1CCC1)N1CCCCC1`, the inhibition is reported as -3.29% (inactive).
With `O=C(NCCc1cccc(F)c1)C1CCCN(c2nc3ccccc3s2)C1` (centres undefined) the inhibition was 39.3% (active).
For `CCCC#Cc1ccc([C@H]2[C@H]3CN(C(=O)Nc4ccc(F)cc4)CC(=O)N3[C@H]2CO)cc1`, the inhibition was 0.647% (inactive).
For `COc1ccc(C(=O)C2CCCN(Cc3ccc4nonc4c3)C2)c(C)c1` (centres undefined), the inhibition was 29.4% (active).
`CCNC(=O)C[C@H]1CC[C@@H](NC(=O)C2CCOCC2)[C@@H](CO)O1` was tested, and the inhibition was 1.25% (inactive).
For `O=C(c1ccccc1)c1ccc(C(=O)N2CCN(c3ccccc3)CC2)cc1`, the inhibition was -1.66% (inactive).
`O=C(O)c1ccc(N/N=C/c2cn(-c3ccccc3)nc2-c2cccs2)cc1` was tested, and the inhibition was 3.91% (inactive).
With `CC(=O)c1cccc(-c2cnc3c(NC=O)cc(-c4cccc(C(=O)N(C)C)c4)cn23)c1` the inhibition was -1.2% (inactive).
`COc1ccc2c3c(n(C)c2c1)[C@@H](CO)N(Cc1ccccc1)CC31CN(C(=O)C2CC2)C1` was tested, and the inhibition was 2.25% (inactive).
For `CC(C)NC(=O)N(C)C[C@H]1OCCCC[C@H](C)Oc2ccc(NS(=O)(=O)c3ccc(Cl)cc3)cc2C(=O)N([C@@H](C)CO)C[C@H]1C`, the inhibition was -0.682% (inactive).
With `COc1ccccc1-c1ccc([C@H]2[C@@H](CO)N(CC3CC3)C23CN(S(C)(=O)=O)C3)cc1` the inhibition was 0.485% (inactive).
With `C#CCOCCOCCOCCNc1nc(N2CCN(C(=O)[C@H](CCC(=O)O)n3cc(C(N)CO)nn3)CC2)nc(N2CCN(C(=O)[C@H](Cc3ccc(O)cc3)n3cc(C(N)[C@H](C)CC)nn3)CC2)n1` (some centres undefined) the inhibition was 2.1% (inactive).
`COc1ccccc1NC(=O)N1CC(=O)N2[C@H](CO)[C@@H](c3ccc(C#Cc4ccc(F)cc4)cc3)[C@H]2C1` was tested, and the inhibition was 2.6% (inactive).
`C[C@@H]1CN([C@@H](C)CO)C(=O)CCCn2nncc2CO[C@H]1CN(C)C(=O)CCCN(C)C` was tested, and the inhibition was -5.71% (inactive).
For `CCCCNC(=O)CN1C(=O)NC(Cc2ccccc2)(Cc2ccccc2)C1=O`, the inhibition was 51% (active).
In the case of `O=C(CN(c1ccccc1)S(=O)(=O)c1ccc(Cl)cc1)Nc1ccccc1C(=O)N1CCCC1`, the inhibition is reported as 0.298% (inactive).
`C[C@@H]1CCCCO[C@H](CN(C)S(=O)(=O)c2cn(C)cn2)[C@@H](C)CN([C@@H](C)CO)C(=O)c2cc(NC(=O)CCC(F)(F)F)ccc2O1` was tested, and the inhibition was -0.444% (inactive).
`Cc1ccc(S(=O)(=O)N2CCN(C(=O)N3CCOCC3)CC2)c(C)c1` was tested, and the inhibition was -6.49% (inactive).
For `COc1ccc(CN(C)C[C@@H]2OCCCC[C@H](C)Oc3ccc(NS(=O)(=O)c4cccs4)cc3C(=O)N([C@H](C)CO)C[C@@H]2C)cc1`, the inhibition was 5.32% (inactive).
`O=C(Nc1nnc(COc2ccccc2)s1)Nc1ccccc1F` was tested, and the inhibition was 36% (active).
With `CN(C)C(=O)C[C@@H]1CC[C@@H](NC(=O)NC2CCCC2)[C@@H](CO)O1` the inhibition was -1.49% (inactive).
`Cc1ccc2c(c1)C1CN(C)CCC1N2S(=O)(=O)c1ccc(Oc2ccc([N+](=O)[O-])cc2)cc1` (centres undefined) was tested, and the inhibition was 20.9% (inactive) and 27.4% (active).
In the case of `Cc1ccc(S(=O)(=O)N2C[C@@H](O)COC[C@@H]3O[C@H](CC(=O)NCc4ccc(Cl)c(Cl)c4)CC[C@H]32)cc1`, the inhibition is reported as 0.126% (inactive).
With `N#C[C@@H]1[C@H](c2ccccc2-c2cccc(F)c2)[C@@H](CO)N1C(=O)CN1CCOCC1` the inhibition was -3.02% (inactive).
With `COc1cccc(C#Cc2ccc([C@@H]3[C@H](C#N)N[C@H]3CO)cc2)c1` the inhibition was -2.01% (inactive).
In the case of `CO[C@@H]1CN(C)C(=O)c2cc(NS(=O)(=O)c3ccccc3C)ccc2OC[C@@H](C)N(S(C)(=O)=O)C[C@@H]1C`, the inhibition is reported as -4% (inactive).
For `O=C(CN1CCOCC1)N1CCCCN2[C@H](C1)[C@H](c1ccc(-c3ccccc3F)cc1)[C@@H]2CO`, the inhibition was -4.58% (inactive).
In the case of `Cc1noc(C)c1NC(=O)N(C)C[C@@H]1OCCCC[C@H](C)Oc2ccc(NC(=O)NC3CCCCC3)cc2C(=O)N([C@H](C)CO)C[C@H]1C`, the inhibition is reported as -0.856% (inactive).
With `C=Cn1cc[n+](CC(=O)c2ccc(OC)c(OC)c2)c1` the inhibition was 28.8% (active).
With `O=C(Nc1nnc(SCc2c(Cl)cccc2Cl)s1)c1cccc([N+](=O)[O-])c1` the inhibition was 1.85% (inactive).
`O=C(C[C@@H]1CC[C@H]2[C@@H](COC[C@H](O)CN2S(=O)(=O)c2ccccc2)O1)NCCN1CCCC1` was tested, and the inhibition was -0.246% (inactive).
With `CCC(=O)N1[C@@H](CO)[C@@H](c2ccccc2)C12CN(C(=O)c1cnccn1)C2` the inhibition was -4.68% (inactive).
With `CO[C@H]1CN(C)C(=O)c2cc(NS(=O)(=O)CC(F)(F)F)ccc2OC[C@H](C)N(C(=O)c2ccc3c(c2)OCO3)C[C@H]1C` the inhibition was -1.49% (inactive).
With `CC(O)c1ccc(OCCN(C)c2ccccn2)cc1` (centres undefined) the inhibition was -3.42% (inactive).
`CCCNC(=O)C[C@H]1C[C@H]2c3cc(NC(=O)NC4CCCCC4)ccc3O[C@H]2[C@H](CO)O1` was tested, and the inhibition was 5.96% (inactive).
For `CN(C)C(=O)c1cccc(-c2cnc3c(NC=O)cc(-c4ccc(F)cc4)cn23)c1`, the inhibition was 3.38% (inactive).
With `O=C(C1CCCC1)N1CC(=O)N2[C@H](C1)[C@@H](c1ccc(-c3cccnc3)cc1)[C@@H]2CO` the inhibition was -2.09% (inactive).
With `Cc1noc(C)c1NC(=O)N(C)C[C@H]1Oc2ccc(N(C)C)cc2CC(=O)N([C@H](C)CO)C[C@H]1C` the inhibition was -0.871% (inactive).
